In PubChem BioAssay AID1159606 (Sanford-Burnham Center for Chemical Genomics, 2016) one finds inhibition data, which are given here for 60 compounds.

SMILES strings stand for the structures. The whole screen tested about 360,000 compounds, of which about 7,300 (2%) were called active. Rule as the data show it: active = inhibition above about 50%; inactive = the rest. For the sample, actives were picked, then their nearest neighbours and some compounds at random.

As usually defined, the inhibition is the drop in the measured response relative to a control, in per cent.

This experiment is described as follows: blockers of TWEAK-induced Fn14 reporter activity – luciferase reporter cells, uHTS, primary screen (AID 1159606). Particulars: TWEAK-stimulated Fn14 reporter cells, luciferase luminescence, 8 h; at 10 µM; active compounds read high. On the technique in general: A reporter such as luciferase makes a cellular process visible.
Turning to `COCCN(C(=O)CC1CCCCC1)c1c(N)n(CC(C)C)c(=O)[nH]c1=O`, the inhibition is 19.1% (inactive).

With `Cc1ccc(NC(=O)Nc2ccc3oc(C)nc3c2)cc1`, the inhibition was -4.94% (inactive). With `Cc1ccc(NC(=O)COC(=O)CN2CCSC2=O)cc1F`, the inhibition is 1.95% (inactive). Turning to `COc1ccc(OC)c(-c2csc(NC(=O)C3=NNC(=O)CC3)n2)c1`, the inhibition was -2.91% (inactive). With `O=C(CCN1CCc2ccccc2C(O)(c2ccccc2)C1)c1ccc2c(c1)OCCO2` (stereo not given) the figure was 60.1% (active); with `S=C(Nc1ccccc1)Nc1ccc2ccccc2c1`, 0.33% (inactive); with `O=S1(=O)CC(N2CCN(CCO)CC2)CN1C1CCCC1` (stereo not given), 11.3% (inactive). As to `Nc1ccccc1-c1nc2ccncc2[nH]1`, the inhibition is -11.5% (inactive). Turning to `O=C1c2ccccc2C(=O)N1CC1c2ccccc2CCN1S(=O)(=O)c1ccccc1` (stereo not given), the inhibition is 4.13% (inactive).

For the compound `c1ccc(CNc2ncnc3[nH]ncc23)cc1`, the inhibition is 2.58% (inactive). To `OCCC1CN(Cc2ccc(Oc3ncccn3)cc2)CCN1CCc1ccccc1` (stereo not given) belongs 75.5% (active); to `COC(=O)c1ccc(Nc2ncnc3sccc23)cc1`, -10.3% (inactive). In the case of `CCOc1ccc(NC(=O)C2CCCN(C(=O)Nc3ccccc3)C2)cc1` (stereo not given), the inhibition was -2.21% (inactive). With `CC1(NC(=O)CCS(=O)(=O)c2ccc(Cl)cc2)CCS(=O)(=O)C1` (stereo not given) the figure was 17.8% (inactive); with `COCCCNC(=O)CCc1nc2cccnc2n1Cc1ccc(OC)cc1`, 16.3% (inactive); with `CCOc1ccc(CCN2C(=O)C(=O)N([C@@H](CC(C)C)CN3CCC[C@H]3CN3C(=O)C(=O)NC[C@@H]3Cc3ccccc3)C[C@@H]2CC(C)C)cc1`, 18.1% (inactive). For `CN(C)S(=O)(=O)c1ccc(N2CCCC2)c(C(=O)NCc2ccccc2)c1`, the inhibition was 63.4% (active).

For the compound `C[C@H](CO)N1C[C@H](C)[C@H](CN(C)C(=O)Nc2ccc3c(c2)OCO3)Oc2ncc(Br)cc2C1=O`, the inhibition was -2.28% (inactive).

Turning to `COc1cccc(C(=O)OCC(=O)c2[nH]c(C)c(C(C)=O)c2C)c1`, the inhibition is -4.4% (inactive). To `CC(C)Nc1ccc(-n2nc3ccccc3[n+]2[O-])cc1` belongs 62.4% (active); to `COc1ccc(OC)c(NC(=O)C2CCCN2S(=O)(=O)c2ccc3c(c2)CC(C)N3C(C)=O)c1` (stereo not given), -20.4% (inactive); to `O=C(NCC(c1ccco1)N1CCc2ccccc2C1)c1ccccc1Cl` (stereo not given), -3.94% (inactive). To `COC(=O)C1[C@H]2SC(C)(C)C(C(=O)OC)N2C(=O)N1Cc1nc2ccccc2s1` (stereo not given in full) belongs 10% (inactive). With `O=C1NC[C@@H](CCCCN2CCN(CCc3ccc(O)cc3)C(=O)C2=O)N(CC2CCCCC2)C1=O` the figure was 10.2% (inactive). As to `CC(C)CCNC(=O)c1ccc2c(Cl)c3c(nc2c1)CCC3`, the inhibition was 58.4% (active). Take `CC(=O)N1C(C)c2ccccc2C(C)(C)CC12CCCCC2` (stereo not given): the inhibition is -11.4% (inactive). With `CCC1CCCCN1C(=O)CSc1nc2c(c(=O)n1C)SC(C)C2` (stereo not given) the figure was 4.38% (inactive). Consider `COc1ccc(-c2c(C)cc3oc(=O)cc(-c4ccccc4)c3c2C)cc1OC`, for which the inhibition is -10.1% (inactive). To `COc1ccccc1CNC(=O)C1CCN(S(=O)(=O)c2ccc3c(c2)OCCO3)CC1` belongs 10.5% (inactive); to `COc1ccc(-c2nc3ccc(Br)cn3c2Cc2ccc(C)cc2)cc1OC`, -20.3% (inactive); to `CCCCCCN1CCN(C2CN(Cc3cn(CCCCCC)nn3)S(=O)(=O)C2)CC1` (stereo not given), 6.81% (inactive).

Consider `Cc1nc(-c2ccc(NC(=O)c3cccs3)cc2)cs1`, for which the inhibition is 69% (active).

Consider `Cc1ccc(-n2ncc3c(N4CCN(c5ccc(F)cc5)CC4)ncnc32)c(C)c1`, for which the inhibition is 73% (active). With `COc1ccc(/C(N)=N/OC(=O)Cc2ccccc2)cc1` the figure was -44.1% (inactive); with `CC(NC(=O)Nc1ccccc1)C(c1cccs1)N1CCN(c2ccccc2)CC1` (stereo not given), 1.76% (inactive).

For the compound `C=CCn1c(C)cc(C(=O)CN2C(=O)c3ccccc3C2=O)c1C`, the inhibition is 63.3% (active). To `N#Cc1ccsc1NC(=O)CN1CCCCC1` belongs -0.37% (inactive). With `CC(NC(=O)CN1CCN(Cc2ccc(Cl)cc2)C1=O)c1ccc2c(c1)OCCO2` (stereo not given) the figure was 13.5% (inactive). To `CC(C)[C@@H]1NC(=O)c2cc([N+](=O)[O-])cc(I)c2NCCC[C@@H](C(=O)NC(CC(=O)O)C(N)=O)NC(=O)[C@H](CO)NC1=O` (stereo not given in full) belongs -9.29% (inactive).

Take `O=C(Nc1ccccc1C(=O)N1CCOCC1)c1ccc(Cl)cc1`: the inhibition is -5.43% (inactive). With `CC(=O)Nc1ccc(S(=O)(=O)Nc2ccc(N3CCCCC3)cc2)cc1` the figure was 84.7% (active). With `COc1ccc(C(=O)O)cc1S(=O)(=O)NCc1cccnc1` the figure was 16.8% (inactive); with `COc1cccc(NC(=O)Cn2c3ccc(F)cc3c3nc4n(c(=O)c32)CCS4)c1`, 7% (inactive); with `O=C(NC1CCN(S(=O)(=O)c2ccc(F)cc2)CC1)c1ccccc1`, -13.3% (inactive).

Consider `NS(=O)(=O)c1ccc2nc(NC(=O)C3=COCCO3)sc2c1`, for which the inhibition was 24.4% (inactive). To `N#Cc1ccc(-c2ccc3nccn3c2)cc1` belongs -15.9% (inactive); to `Cc1ccc(S(=O)(=O)Nc2nc3ccccc3nc2N2CCc3ccccc3C2)cc1`, 86.8% (active).

As for `Cc1cccc(NC(=O)Cn2cc(C(=O)c3ccco3)c3ccccc32)c1`, the inhibition was -6.45% (inactive). With `CCOC(=O)[C@]12CCC=C1N(Cc1ccco1)C(=O)[C@H](CC(=O)N1CCSCC1)C2` the figure was 13.3% (inactive). Take `CN(C)c1nc(=Nc2cccc(Cl)c2)ss1`: the inhibition was 5.73% (inactive). With `Cc1ccc(-c2cn3cc(C)ccc3n2)cc1` the figure was 105% (active); with `Cc1ccc(NS(=O)(=O)c2cc3c(cc2C)NC(=O)CO3)cc1`, 8.45% (inactive); with `CCCOc1ccc(C(=O)C(CCC(CNCC)C(=O)c2ccc(OCCC)cc2)CNCC)cc1` (stereo not given), 103% (active). With `COc1ccc(Nc2cc(=O)oc3ccccc23)cc1` the figure was 12.8% (inactive); with `COc1c(C)c2c(c(O)c1C/C=C(\C)CCC(=O)O)C(=O)OC2`, -6.73% (inactive). To `O=C(CSc1cccc[n+]1[O-])c1ccc(-c2ccccc2)cc1` belongs 2.59% (inactive).

`CCOC(=O)C1=C(NC(=S)NC(=O)c2ccccc2)c2ccccc2CC1(C)C`: the inhibition is 4.16% (inactive).

`O=S1(=O)CCOC[C@H](CC2CCCCC2)N1Cc1ccc(F)cc1`: the inhibition was 3.84% (inactive). With `Cc1ccc(-c2cnc(C(O)c3cc(Cl)cc(Cl)c3)[nH]2)cc1` (stereo not given) the figure was -5.74% (inactive); with `COc1cc(SC)ccc1C(=O)Nc1nc(C)cs1`, 102% (active).
